Results reported in the OligoGym collection.

Each sequence was assayed against SAMD10 (assay: pooled miR-30 sensor sort-seq; sequence = guide strand). Conditions: shRNA.
Also: reference of the scale not given here.

| Sequence | sensor-assay potency score (higher = more potent) |
| --- | --- |
| TTACTTCTCATGAATAGAGGGG | 0.161 |
| TTGTGGGGACAGTGCTTCTTGA | -1.41 |
| ATGCTCTCAGCTGACACCGTGT | -1.22 |
| TGCAGGAGCTTGATTGGCCTGC | -1.14 |
| TAGACGAGGTAGTTGTGGGGAC | -0.47 |
| TAAATAAACAGACTCCCTGGGA | -0.205 |
| ATAGTGGTCAGAGTACAGCCGG | -1.22 |
| TGCTTCTTGAGCCACTTGCAGA | -1.33 |
| TATGGTACAGGCCATAGTGGTC | -1.37 |
| TAAATAATGATGAAAGTGCTTG | -0.363 |
| TAGTGGTCAGAGTACAGCCGGC | -1.02 |
| TTGTGCCACATTTTGTCTCTGG | -0.0935 |

Each sequence was assayed against SAMD3 in the same assay as above. Conditions: shRNA.

| Sequence | sensor-assay potency score (higher = more potent) |
| --- | --- |
| TGTAACACAGTCGTCCACCTTT | -0.369 |
| TTAACTTCCAACACAGGTGTGG | 0.183 |
| TTCTGCTCTGCTAACATGCATT | -1.16 |
| TTCAACATGTCTTCATCTGTGT | 0.839 |
| TTGAAATCTATGAACTAGCTCT | 0.87 |
| TTTTTCTCCACCAACCAACTGC | -0.0677 |
| TAAAACATAGGACTTCGTCCAC | 0.0328 |
| TTGTTTCACATTTCTTCTCTGT | 0.377 |
| TTCTCCACCAACCAACTGCAGA | -1.35 |
| TAAATCCATCAGAACAGCCTGG | -0.235 |
| TTGCTCATCATCTTCTATGGGT | 0.349 |
